Assay outcomes as filed in PubChem.
ELG1 DNA repair – qHTS screen for small molecules that inhibit ELG1-dependent DNA repair in human embryonic kidney (HEK293T) cells expressing luciferase-tagged ELG1; 2.3% of 330,000 active; HEK293T ELG1-luciferase reporter, luminescence, 16 h; DNA damage induced by 5-fluorouridine; Potency, µM (series often up to 46.1 µM), for inactives: at the highest dose activity change, negative = inhibition, most hits filed as inhibitors; note: potency is the fitted concentration of half-maximal effect; nearly all actives have a fitted effect of over 55% in size
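Reporter activity after DNA damage by 5-fluorouridine is monitored. Compound-treated cells incubate 16 hr at 37 °C, then ONE-Glo is added for 30 min before luminescence reading.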
HT1080NT lethal – qHTS for induction of synthetic lethality in tumor cells producing 2HG: qHTS for the HT-1080-NT fibrosarcoma cell line; HT-1080-NT fibrosarcoma viability, CellTiter-Glo ATP luminescence, 48 h; 1.6% of 360,000 active; Potency, µM (highest dose often 46.1 µM), for the others: at the top dose activity, negative = less viability, actives largely listed as cytotoxic;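 note: NT is the 2HG producing partner of a matched IDH1 knockdown line; potency is the fitted concentration of half-maximal effect; 0% = DMSO-treated cells and -100% = media-only wells without cells; nearly all actives have a fitted effect of over 55% in size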
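Compounds were tested in concentration-response format on HT-1080-NT cells for 48 hours at 37 degrees C. Cell viability came from CellTiter-Glo luminescence; curves were classified by r2, response magnitude and activity.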
TDP1 cell CPT – qHTS for Inhibitors of human tyrosyl-DNA phosphodiesterase 1 (TDP1): qHTS in cells in presence of CPT. AID 686979, 2013. 12% of 420,000 active. Potency, µM (doses to about 46.2 µM), without a hit: at the highest dose activity change, negative = growth inhibition, hits mostly inhibitors. chicken DT40 Tdp1-/-;hTDP1 cells + 20 nM CPT, ATP luminescence, 48 h; note: potency is the fitted concentration of half-maximal effect; nearly all actives have a fitted effect of over 55% in size
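Chicken DT40 Tdp1-/- cells stably complemented with human TDP1 were seeded at 400 cells/well in medium containing 20 nM camptothecin, exposed to pin-transferred compounds, and grown at 37 °C for at least 48 hr. Viability was read as ATP luminescence.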
IL1B secr inh – qHTS for Inhibitors of Inflammasome Signaling: IL-1-beta AlphaLISA Primary Screen. activity change, % at 57.5 µM. THP-1 LPS/ATP IL-1B secretion, AlphaLISA, 16 h; stronger effect = lower value. AID 743279, 2014. 4.7% of 360,000 active; in the data active = activity change below about -50%; inconclusive = mostly about -30% to -49%
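Secreted IL-1B measured by AlphaLISA bead assay after 16 h compound exposure of THP-1 cells; compounds (final up to 57.5 uM) added 1 h before LPS (250 ng/mL) and ATP (1.25 mM) stimulation; lower signal means less secretion.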
HT1080 IDH1KD tx – qHTS for induction of synthetic lethality in tumor cells producing 2HG: qHTS for the HT-1080-IDH1KD cell line. HT-1080 IDH1 knockdown viability, ATP luminescence, 48 h. AID 686971, 2013. Potency, µM (titrated, usually from 46.1 µM), inactives show at the highest dose activity, negative = toxicity, most hits filed as cytotoxic. 2% of 360,000 active;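 note: potency is the fitted concentration of half-maximal effect; 0% = DMSO wells and -100% = cell-free medium wells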
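IDH1KD HT-1080 cells, 750/well, RPMI + 5% FBS; compound pinned after 2 h settling; 48 h, 37 °C; CellTiter-Glo luminescence; % activity normalised to DMSO and no-cell wells; curves fitted, classed by r2 and efficacy.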
DT40 TDP1 no CPT – qHTS for Inhibitors of human tyrosyl-DNA phosphodiesterase 1 (TDP1): qHTS in cells in absence of CPT; DT40 Tdp1-/- hTDP1 cells, no CPT, ATP luminescence, 48 h; Potency, µM (highest dose often 46.2 µM), for inactives: top-dose activity change, negative = growth inhibition, hits mostly inhibitors; 15% of 420,000 active; AID 686978, 2013; note: potency is the fitted concentration of half-maximal effect; nearly all actives have a fitted effect of over 55% in size
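Chicken DT40 Tdp1-/- cells stably complemented with human TDP1 were seeded at 400 cells/well with DMSO in place of 20 nM camptothecin. After compound pinning, cells grew at least 48 hr at 37 °C; viability read by CellTiter-Glo luminescence.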
Starred values were filed as active, the others as inactive; i = inactive; u = inconclusive; x = no result given; [ ] = remark or other dose. Rows were chosen to be rich in hits. Some 19% of all compounds tested hit in one or more screens of this group. Unless noted, calls come from the whole dose curve; as a rule, active = well fitted curve in the direction sought with a large enough effect; inconclusive = small, poorly fitted or top-dose-only effect, or another doubt; inactive = no such curve, though single readings can be large; an effect the other way counts as inactive or inconclusive. Unless noted, % is set by controls: 0 for no effect and ±100 for the full control effect.

SMILES	ELG1 DNA repair	HT1080NT lethal	TDP1 cell CPT	IL1B secr inh	HT1080 IDH1KD tx	DT40 TDP1 no CPT
Cc1cccc(C)c1NC(=O)CCCSc1nnc(-c2ccc(Cl)cc2)n1-c1ccccc1	20.6µM*	-6.5%	23.1µM*	i	u	16.4µM*
Cc1ccc(CNC(=O)c2ccc3c(O)c(S(=O)(=O)c4ccccc4)c(=O)[nH]c3c2)cc1	x	x	-1.8%	x	x	-5.0%
O=S(=O)(Nc1cccc(-c2ccc(N3CCCC3)nn2)c1)c1ccc(F)c(C(F)(F)F)c1	x	x	6.5%	x	x	2.1%
COc1cc(NC(=O)Cn2cnc(S(=O)(=O)N3CCC(C)CC3)c2)cc(OC)c1OC	-0.1%	5.0%	13.6%	30.3	-0.6%	15.0%
N#CC1=C2N=C(N)c3ccccc3N2C2=C(C(=O)CCC2)C1c1ccc(Cl)cc1 (stereo not given)	-8.5%	-2.4%	20.6µM*	-5.2	-14.3%	16.4µM*
COc1cc(OC)c(N(C)S(=O)(=O)c2cccc(C(=O)OCC(=O)N(C)C3CCCCC3)c2)cc1Cl	x	2.7%	u	0.7	3.5%	u
CC(C)(C)C(=O)Oc1ccc(S(=O)(=O)Nc2ccccc2C(=O)NCC(=O)O)cc1	x	x	-3.2%	x	x	3.0%
[N-]=[N+]=NCC1OC(n2cnc3c(=O)[nH]c(N)nc32)C(O)C1O (stereo not given)	x	x	-1.4%	x	x	14.7%
CCN1CCN(C(=O)c2ccc3c(c2)N(Cc2cc(C)ccc2C)C(=O)c2ccccc2S3=O)CC1 (stereo not given)	x	x	18.4µM*	x	x	16.4µM*
Cc1ccc(S(=O)(=O)N2CC=C(c3c(C)n(C)c4ccccc34)CC2)cc1	-0.1%	-0.9%	u	15.5	-3.5%	16.4µM*
Cc1nc(C)n(C(C)CNC(=O)c2cccc(Br)c2)n1 (stereo not given)	-1.6%	0.9%	-1.8%	3.9	9.1%	3.1%
S=C(Nc1ccccc1)Nc1ccc(Br)cc1	-13.4%	1.2%	16.4µM*	8.5	1.5%	20.6µM*
Cc1ccc(Sc2c(C)nn(C(=O)COc3ccccc3)c2C)cc1	x	x	-28.0%	x	x	-27.4%
C[C@H](CO)N1C[C@H](C)[C@H](CN(C)S(=O)(=O)c2cccs2)OCc2cnnn2CCCC1=O	x	4.5%	4.3%	16.2	-2.0%	14.2%
COC(=O)c1ccccc1Oc1cc(C(F)(F)F)nc(-c2ccccn2)n1	x	12.5%	-13.2%	-4.2	-0.3%	u
O=C(NCCN1CCOCC1)c1ccc2c(c1)N(Cc1ccc(F)cc1)C(=O)c1ccccc1S2(=O)=O	-1.4%	-14.0%	-10.2%	-17.8	-0.4%	-19.4%
CCOc1cc(CNc2ccc(O)cc2)cc(Cl)c1OCc1ccccc1	x	x	20.6µM*	x	x	16.4µM*
COc1ccc(Br)cc1/C=C/C(=O)Nc1ccc(C)cc1	20.6µM*	-27.8%	16.4µM*	-66.9*	u	16.4µM*
Cc1cccc(NC(=S)N/N=C2\CC(C)(C)Oc3ccc(O)cc32)c1	u	-18.3%	3.66µM*	u	-16.1%	2.59µM*
Cc1cc(C)cc(C(=O)NCC(=O)OCC(=O)NC2CC2)c1	u	16.9%	5.7%	-0.6	20.3%	4.1%
OC(c1ccc(Cl)c(F)c1)c1ncc(-c2cccc3ccccc23)[nH]1 (stereo not given)	x	u	u	-60.4*	u	u
CCOc1cc(-c2cc(-c3ccc(C)o3)nc(N)c2C#N)ccc1O	16.4µM*	u	16.4µM*	-17.3	u	16.4µM*
O=C(CCNC(=O)C1CCN(S(=O)(=O)c2ccc(F)cc2)CC1)NCc1ccccc1	-1.6%	0.4%	-1.8%	-6.0	9.0%	10.1%
CN(C)C(=O)c1cccc(-c2cnc3c(NC=O)cc(-c4ccccc4N(C)C)cn23)c1	x	-22.6%	23.1µM*	24.2	u	16.4µM*
Cc1ccc(C)n1-c1nnc(N2CCCC(C(=O)Nc3ccc(C(C)C)cc3)C2)s1 (stereo not given)	x	x	20.6µM*	x	x	13µM*
SMILES	ELG1 DNA repair	HT1080NT lethal	TDP1 cell CPT	IL1B secr inh	HT1080 IDH1KD tx	DT40 TDP1 no CPT
CCOC(=O)c1ccccc1NC(=O)CSc1nnnn1C	8.0%	3.3%	-7.1%	-12.4	1.9%[9.24 µM]	-3.1%
O=C([C@@H]1C[C@@H](Sc2nc3ccccc3[nH]2)CN1Cc1ccc(Cl)cc1)N1CCN(c2ccccc2F)CC1	x	x	u	x	x	20.6µM*
CC(=O)N1N=C(c2cccs2)CC1c1cc2cc(C)ccc2nc1Cl (stereo not given)	3.1%	3.0%	-2.0%	5.0	6.1%	6.6%
Cc1ccc(NC(=O)c2ccc(S(=O)(=O)N3CC(C)CC(C)C3)cc2)cc1S(=O)(=O)N1CCOCC1 (stereo not given)	x	-2.0%	16.4µM*	-22.3	-7.9%	7.31µM*
CC(=O)C1=C(O)C(CSCc2ccccc2)N(C)C1=O (stereo not given)	x	2.0%	-20.9%	16.9	-1.0%	u
O=C(NC1CC(=O)N(c2ccc(F)cc2)C1)C1CCCC1 (stereo not given)	x	x	3.6%	x	x	1.9%
CCOC(=O)[C@]12CCCC=C1N(Cc1ccccc1)C(=O)[C@H](CC(=O)NCCCOC)C2	x	19.2%	u	0.0	12.5%	u
O=C(CCCN1C(=O)C(c2ccccc2)Oc2cccnc21)Nc1ccccc1C(F)(F)F (stereo not given)	x	x	-17.1%	x	x	1.5%
Nc1nonc1-n1nnc(C(=O)N/N=C/c2ccc(Br)cc2)c1CSC1=NCCS1	u	-10.6%	u	-101.5*	u	25.9µM*
NC(=O)CC(NC(=O)Cc1ccc(Cl)cc1)c1ccc(NCCN2CCOCC2)c([N+](=O)[O-])c1 (stereo not given)	-7.0%	0.5%	-10.6%	-10.1	-3.6%	1.6%
COc1ccccc1C(=O)NCC(=O)N/N=C/c1ccc2c(c1)OCO2	u	u	u	-2.8	20.6µM*	u
CC1(c2nc3ccccc3[nH]2)CCC(=O)N1Cc1ccc(F)cc1 (stereo not given)	x	12.7%	-0.6%	17.3	16.9%	17.5%
Cc1cccc(NC(=O)CSc2nc3ccc(NC(=O)c4ccccc4)cc3s2)c1	x	x	8.2µM*	x	x	6.51µM*
CC(C)C(C)NC(=O)COc1ccc(-c2ccccc2)cc1 (stereo not given)	5.8%	0.7%	18.4µM*	-7.8	-1.2%	20.6µM*
